Measurements reported in PubChem BioAssay (NCATS).
Records with an inconclusive call do not appear. A number with no mark means an inactive call. The call rests on the fitted dose curve; in most records, active means well fitted cell-killing curve with a large enough effect; inconclusive means small, poorly fitted or top-dose-only effect, or effect the other way; inactive means flat fitted curve, though single readings scatter.

Each compound was assayed on SKOV3 (assay: Primary qHTS to identify gynecologic anti-cancer compounds using libraries of approved drugs and bioactive compounds (AID 1345084; further: nearly all actives have a fitted effect of over 55% in size)). Details: Gynecologic cancer cell panel viability, ATPlite luminescence, 48 h; series mostly up to 57.5 µM; activity change, negative = cytotoxicity: at the top concentration.
Procedure, shortened: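 ATP-based viability (ATPlite), 1,000 cells/well, 16 h pre-incubation, 48 h compound at 37 C, 5% CO2, 15 min RT before read.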
On the % scale 0 is the no-effect control and ±100 the full control effect.

Point of comparison: `CCC[C@H](N[C@@H](C)C(=O)N1[C@H](C(=O)O)C[C@@H]2CCCC[C@@H]21)C(=O)O`, “activity change, negative = cytotoxicity” value 4.94%. Against it:
- C[C@@H]1O[C@@H](OC(=O)Cc2ccccc2)[C@H](O)[C@H](O)[C@H]1O — lower, 0%
- CC(C)c1ccc2c(c1)CCC1[C@](C)(C(=O)O)CCC[C@]21C (stereo partly specified) — lower, 1.98%
- O=C(O)c1ccc(NC(=O)[C@H](CC2CCCC2)n2cnc(C(F)(F)F)c2)nc1 — higher, 6.75%
- CC(C)C1CCC(C(=O)N[C@@H](Cc2ccccc2)C(=O)O)CC1 (stereo partly specified) — higher, 23.3%

Point of comparison: `C/C(=C/CO)CC[C@H]1[C@]2(C)C[C@H](O)CC(C)(C)[C@H]2CC[C@]1(C)O`, “activity change, negative = cytotoxicity” value 0% [at 38.5 µM]. Against it:
- C=C1C[C@]23C[C@H]1CC[C@H]2[C@]1(C)CC[C@H](O)[C@@](C)(C(=O)O)[C@H]1[C@@H]3C(=O)O — higher, 7.09% [at 38.5 µM]
- COC(=O)C1(C)CCCC2(C)c3ccc(C(C)C)cc3C(O)C(O)C12 (stereo unspecified) — lower, -0.247% [at 38.5 µM]

Point of comparison: `COC(=O)[C@H](O)[C@H]1C(C)(C)[C@H](OC(C)=O)[C@@]2(O)C(=O)[C@]1(C)C1CC[C@]3(C)C(CC(=O)O[C@H]3c3ccoc3)[C@]13O[C@@H]32` (stereo partly specified), “activity change, negative = cytotoxicity” value 7.51% [at 25.3 µM]. Against it:
- O=C(OC[C@H]1O[C@H](O[C@]2(CO)O[C@H](CO)[C@@H](O)[C@@H]2O)[C@H](O)[C@@H](O)[C@@H]1O)c1ccc(O)cc1 — lower, 0% [at 25.3 µM]
- C[C@@H]1O[C@@H](OC[C@H]2O[C@@H](OCc3ccccc3)[C@H](O)[C@@H](O)[C@@H]2O)[C@H](O)[C@H](O)[C@H]1O — lower, 2.33% [at 25.3 µM]
